Results as given in ChEMBL document CHEMBL4513216, “Probing the Open Global Health Chemical Diversity Library for Multistage-Active Starting Points for Next-Generation Antimalarials” (ACS Infect Dis, 2020).
Screen size: about 69,000 compounds; about 8,600 (12%) showed an effect of 50% or more. Only a selection was taken, and strong results are over-represented in it overall.

Tested on: Plasmodium berghei
Experiment: Screen against P. berghei liver stage (PbLuc), transformed with Luciferase, at 10uM
Format: functional, HepG2
Details: tested at 10 uM

Point of comparison: `N#Cc1ccc(NC(=O)C2CSCN2)cc1` (stereo not drawn), INHIBITION 39%. Against it:
- COCCN(Cc1cccc(C#N)c1)Cc1nc(C)no1 — higher, 41.2%
- O=C(Cc1ccc2c(c1)OCC2)Nc1nc(C(F)(F)F)n[nH]1 — lower, 28.6%
- CN1CCC(N(C)C(=O)CSc2ccc(F)c(F)c2)C1=O (stereo not drawn) — lower, -0.897%
- CN1CCC(N(C)C(=O)CCc2ccc(F)c(F)c2)C1=O (stereo not drawn) — lower, 17.9%
- CC(C)c1ccc(CCC(=O)N(C)C2CCN(C)C2=O)cc1 (stereo not drawn) — higher, 53.8%
- COCC(=O)N1CCC2(CC1)COC(COCc1ccccn1)C2 (stereo not drawn) — lower, 33%
- Cc1nn(C)c2c(=O)n(Cc3ccc(Cl)cc3)nnc12 — higher, 48.25%
- CN(CCc1ccccn1)C(=O)C1Cc2ccccc2CN1C (stereo not drawn) — lower, 20%
- CC(=O)N1Cc2ccccc2CC1C(=O)Nc1ccc(C)cn1 (stereo not drawn) — lower, 32.7%
- CC(=O)N1Cc2ccccc2CC1C(=O)Nc1cc(C)ccn1 (stereo not drawn) — higher, 56.5%
- CC(=O)N1Cc2ccccc2C[C@H]1C(=O)N(C)CCc1ccccn1 — higher, 58.1%
- CC(=O)N1Cc2ccccc2C[C@H]1C(=O)N(C)Cc1ccccn1 — higher, 40.7%
- CC(=O)N1Cc2ccccc2C[C@H]1C(=O)Nc1ccccn1 — lower, 28.7%
- Cn1cnc(S(=O)(=O)NCCN2CCCCCC2)c1Cl — lower, 31.2%
- CCC(Oc1ccccc1)c1nn2c(CN(CC)CC)nnc2s1 (stereo not drawn) — lower, -31.7%
- Cc1nc([C@@H]2C[C@@H]3CCN(C(=O)c4ccsc4)C[C@H]3O2)no1 — lower, 18.5%
- Cc1cc(-c2cnc(C)nc2CN(C)C(=O)c2ccccn2)on1 — lower, 18.3%
- CCCN(C(=O)c1cccnc1)c1nc2c(s1)CCc1c-2cnn1C — higher, 78.2%
- CCCN(C(=O)c1cnccn1)c1nc2c(s1)CCc1c-2cnn1C — lower, 29.2%
- CN(C(=O)c1ccccn1)c1nnc(C2CCOC2)s1 (stereo not drawn) — lower, -13.745%
- COCCN(C(=O)c1cnccn1)c1nc2c(s1)CCc1c-2cnn1C — lower, 11.1%
- COCCN(C(=O)c1ccccn1)c1nc2c(s1)CCc1c-2cnn1C — higher, 59.3%
- CCCN(C(=O)c1ccncc1)c1nc2c(s1)CCc1c-2cnn1C — higher, 46%
- CN(C(=O)c1ccccn1)c1nc2c(s1)CCc1c-2cnn1C — higher, 74.5%
- CCCN(C(=O)c1cnc(C)cn1)c1nc2c(s1)CCc1c-2cnn1C — higher, 44.8%
- CCCN(C(=O)c1ccccn1)c1nc2c(s1)CCc1c-2cnn1C — higher, 63.1%
- COCCN(Cc1ccoc1)C(=O)c1ccccn1 — lower, 11.8%
- CCCN(C(=O)COC)c1nc2c(s1)CCc1c-2cnn1C — lower, 5.13%
- O=C(NCCCNC(=O)c1cccc(O)c1)NCc1ccccc1F — lower, -1.58%
- CCn1cc(CN2CCCN(C(=O)c3ccco3)CC2)cn1 — lower, -61.4%
- COC(=O)c1ccnn1COc1ccc(Cl)cc1 — lower, 16%
- CCc1nn(C)c2[nH]nc(NC(=O)c3ccccc3COC)c12 — lower, 33.7%
- COc1cc(CNCc2ccco2)ccc1OCCO — lower, 10.6%
- CCN(CC)S(=O)(=O)c1cc(Br)ccc1OC — lower, -32.9%
- COc1cc(OC)cc(C(=O)N(C)Cc2nnc3ccccn23)c1 — lower, -6.14%
- Cc1c[nH]c(CN2CCCCC2CCn2ccnc2C)c(C)c1=O (stereo not drawn) — higher, 53.9%
- Cc1nccn1CCC1CCCCN1Cc1cnc(N(C)C)nc1 (stereo not drawn) — lower, 33.3%
- Cc1c[nH]c(CN2CCCCC2CCN(C)C)c(C)c1=O (stereo not drawn) — lower, 38.8%
- Cc1c[nH]c(CN2CCCCC2CCn2cccn2)c(C)c1=O (stereo not drawn) — higher, 51.8%
- Cc1nccn1CCC1CCCCN1Cc1ccncc1 (stereo not drawn) — lower, -57.8%
- Cc1c[nH]c(CN2CCCCC2CCc2cccc(O)c2)c(C)c1=O (stereo not drawn) — higher, 39.9%
- Cc1nccn1CCC1CCCCN1Cc1ccc(N(C)C)nc1 (stereo not drawn) — lower, -38.9%
- Cc1nccn1CCC1CCCCN1Cc1ccc2c(c1)OCCO2 (stereo not drawn) — higher, 51.3%
- Cc1cc2c(cc1CN1CCCCC1CCn1ccnc1C)OCO2 (stereo not drawn) — lower, 13.7%
- CC[C@@H]1N(Cc2nccs2)CCC[C@]12CCC(=O)N2C — lower, -27%
- COc1ccc(-c2nnc(CNCCn3cccn3)o2)cc1 — lower, 23.5%
- CO[C@H]1CCN(C(=O)c2cc(C)on2)C[C@@H]1Cc1ccccc1 — lower, 2.58%
- Cc1[nH]ncc1CCCNC(=O)N1CCCC(c2nncn2C)C1 (stereo not drawn) — lower, -29.8%
- CCCn1nccc1NC(=O)CN1CCCC1Cn1cccn1 (stereo not drawn) — lower, 12.3%
- Cc1cccc(OCC2CCCN(C(=O)Cn3ccccc3=O)C2)c1 (stereo not drawn) — lower, 13.6%
- COc1ccc(CNC(=O)Nc2ccc(=O)n(C)c2)cc1 — lower, 29%
- Cn1cc(C(=O)Nc2ccnc(Oc3ccccc3)c2)ccc1=O — lower, 16.8%
- COc1cccc(CCNC(=O)c2ccc(=O)n(C)c2)c1 — lower, 24.2%
- COC(=O)c1ccc(CNC(=O)Nc2ccc(=O)n(C)c2)cc1 — higher, 59.3%
- Cn1cc(NC(=O)NCc2ccoc2)ccc1=O — higher, 47.4%
- COc1ccc(CNC(=O)c2ccc(=O)n(C)c2)cc1C — lower, 11.8%
- Cn1cc(C(=O)Nc2cccc(Oc3ccncc3)c2)ccc1=O — higher, 51.5%
- Cn1cc(C(=O)Nc2cccc(F)c2)ccc1=O — higher, 42.6%
- COc1cccc(-c2ccc(CNC(=O)c3ccc(=O)n(C)c3)cc2)c1 — higher, 72.3%
- CN1Cc2ccccc2CC2(CCN(Cc3nccn3C)CC2)C1=O — lower, 34.5%
- Cc1cc(C2CCCN(CCNS(=O)(=O)c3ccccc3)C2)n[nH]1 (stereo not drawn) — lower, 11.9%
- CC1CN(C)CCN1C(=O)Nc1nc(-c2ccco2)cs1 (stereo not drawn) — lower, 14%
- O=C(c1ccco1)N1CCC2(CCC(=O)N2Cc2ccncc2)CC1 — lower, 8.74%
- c1ccc(Cc2noc(-c3ccc(NCC4COCCO4)nc3)n2)cc1 (stereo not drawn) — lower, 12.02%
- CC(NC(=O)NCCC(=O)OC(C)(C)C)c1nncn1C (stereo not drawn) — lower, 25.4%
- CCc1nccn1-c1cncc(C2CCCN2CC(=O)N2CCCC2)n1 (stereo not drawn) — lower, 4.08%
- Cc1cc2cccc(C(=O)N3CCOC(CCN(C)C)C3)c2o1 (stereo not drawn) — lower, 33%
- Cc1cccc(CN2CC3(CCN(S(=O)(=O)C4CC4)CC3)OCC2=O)n1 — lower, 7.53%
- Cc1nccn1CCCn1cncc1-c1ccc2c(c1)CC(C)N2C (stereo not drawn) — higher, 62.4%
- CN1CCCc2cc(-c3cncn3CCNC3CCS(=O)(=O)C3)ccc21 (stereo not drawn) — lower, 32.3%
- Cc1cc(C)n(CCCn2cncc2-c2ccc3c(c2)CC(C)N3C)n1 (stereo not drawn) — higher, 42.6%
- Cc1nccn1CCCn1cncc1-c1ccc2c(c1)CCC(C)N2C (stereo not drawn) — higher, 87.7%
- Cc1nccn1CCCn1cncc1-c1ccc2c(c1)CCCN2C — higher, 41.5%
- CCN1c2ccc(-c3cncn3CCCn3ccnc3C)cc2CC1C (stereo not drawn) — lower, 36%
- O=C(NCc1ccco1)[C@@H]1CCO[C@@H]2CCN(c3ncccn3)C[C@H]21 — lower, 17.1%
- O=C(Cn1ncc2c(c1=O)CCCC2)Nc1cccc2[nH]ccc12 — lower, 30.2%
- Cc1nc(N(C)C)nc(NCCc2c[nH]cn2)c1C — lower, -38%
- COCC(=O)N1CCCC(c2csc(NC(C)=O)n2)C1 (stereo not drawn) — lower, -55%
- CCCn1cc(S(=O)(=O)N(C)Cc2nonc2C)c(C)n1 — lower, 3.48%
- Cn1cc(CN2CCc3c(cnc(-c4ccccc4)c3C(=O)O)C2)cn1 — lower, 23.3%
- CNC(=O)C1Cn2ccnc2C2(CCN(C(=O)CC3CCCC3)CC2)O1 (stereo not drawn) — lower, -10.3%
- Cc1ccc(C(=O)N2CCC(c3noc(-c4cccnc4)n3)CC2)cn1 — higher, 42.6%
- COCCN1C[C@@H](C)[C@@]2(COCCN(C(=O)c3ccccn3)C2)C1 — lower, 36.2%
- CCCNC(=O)c1nn(CC)cc1NC(=O)c1c(C)nn(C)c1C — lower, -4.56%
- O=C(COc1ccc(Cl)cc1)N1CCOCC1c1ncon1 (stereo not drawn) — higher, 55.4%
- CCc1ccccc1OCC(=O)N1CCOCC1c1ncon1 (stereo not drawn) — higher, 60.5%
- CC(C)c1ccc(OCC(=O)N2CCOCC2c2ncon2)cc1 (stereo not drawn) — lower, -50.8%
- O=C(COc1cccc(Cl)c1)N1CCOCC1c1ncon1 (stereo not drawn) — lower, 7.12%
- Cc1ccc(OCCC(=O)N2CCOCC2c2ncon2)cc1C (stereo not drawn) — lower, 21.6%
- CCc1ccc(CCC(=O)N2CCOCC2c2ncon2)cc1 (stereo not drawn) — lower, 27.9%
- Cc1ccc(CCC(=O)N2CCOCC2c2ncon2)c(C)c1 (stereo not drawn) — lower, -56.7%
- Cc1cc(C)cc(OCCC(=O)N2CCOCC2c2ncon2)c1 (stereo not drawn) — higher, 50.4%
- Cc1cccc(C)c1OCC(=O)N1CCOCC1c1ncon1 (stereo not drawn) — lower, -53.2%
- Cc1cc(C(F)(F)F)c2c(=O)n(Cc3ccon3)n(C)c2n1 — lower, 14.3%
- CC(C)N(C)Cc1cncc2c1CCN(C1CCOCC1)C2 — lower, 25.6%
- COc1ccc(C(=O)CCc2nc(C3CC3)no2)cc1 — lower, -23.3%
- Cc1cnn(CC2CCCCN2C(=O)c2ccc(N(C)C)nc2)c1 (stereo not drawn) — lower, -4.16%
- c1ccc(CN2CCc3c(COCC4CC4)cncc3C2)nc1 — lower, 23.5%
- Cc1nc2cc(-c3nccn3C)nn2c(N2CCCC(CO)C2)c1C (stereo not drawn) — lower, -15.9%
- O=S(=O)(NCc1ccccc1)N(Cc1ccccn1)CC1CCCO1 (stereo not drawn) — lower, -1.91%
- CC(C)[C@@H]1CN(Cc2ccccn2)C[C@H]1NS(=O)(=O)N(C)C — lower, 9.72%
- CC(C)[C@H]1CN(Cc2ccccn2)C[C@@H]1NS(=O)(=O)C1CC1 — higher, 67.5%
- CC(C)[C@H]1CN(Cc2ccccn2)C[C@@H]1NC(=O)CCS(C)(=O)=O — lower, 28.2%
- COc1ccc(CC2(CO)CCN(c3cc(C#N)ccn3)CC2)cc1 — lower, 1.74%
- CC(=O)NCCNC(=O)NCc1ccc(-n2ccc(C(F)(F)F)n2)cc1 — lower, -12.1%
- CCN(C(=O)c1nc2c(s1)CCCN2C)C(C)C — lower, 23.6%
- CC(C)c1noc(CCNC(=O)N2CCSC(C(C)C)C2)n1 (stereo not drawn) — lower, 37.9%
